{"source": "PubChem BioAssay AID588850", "about": "(Sanford-Burnham Center for Chemical Genomics, 2011)", "note": "Screen size: about 360,000 compounds; about 3,100 (0.86%) were called active. The sample holds actives, similar compounds and a random draw of the others, so the mix is not that of the screen. A number with no mark means an inactive call.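 The calls were made as follows: active = at least 50% inhibition at 5 µM, scaled per plate between neutral and stimulator controls; inactive = the rest.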"}
{"assay": "inhibitors of PAF-induced NF-kB signaling, primary screen, cell-based, GFP fluorescence, uHTS (AID 588850);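 also: PAF is a Pseudomonas aeruginosa culture filtrate used as stimulus; plate controls were PAF-stimulated DMSO wells for no effect and unstimulated DMSO wells for full effect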", "conditions": "KKLEB NF-kB-GFP reporter, GFP fluorescence overnight, at 5 µM, active compounds read high"}
{"smiles": "CCOC(=O)c1c(NC(=O)CSc2nccc(=O)[nH]2)sc(C)c1C", "inhibition": "-8.3%"}
{"smiles": "COCOCCn1cc(CN2CCS(=O)(=O)N(Cc3ccc(-c4cccc(N(C)C)c4)cc3)C(CC(C)C)C2=O)nn1", "note": "(stereo not given)", "inhibition": "6.3%"}
{"smiles": "S=C(Nc1cccnc1)Nc1ccccn1", "inhibition": "-6.9%"}
{"smiles": "O=C(Nc1cccc2ccccc12)c1[nH]c(-c2ccccc2)c2c1C(=O)N(C1CC1)C2=O", "inhibition": "63.7% (active)"}
{"smiles": "COc1ccc(OC)c(C2N(c3ccccn3)C(=O)C3CCCN32)c1", "note": "(stereo not given)", "inhibition": "-3.8%"}
{"smiles": "CCCc1nc2c(c(=O)c3ccccc3n2C)c(=O)n1C1CCCCCC1", "inhibition": "55.9% (active)"}
{"smiles": "CCOC(=O)c1cc(C(=O)Nc2ccc(S(=O)(=O)Nc3ccc(OC)cc3)cc2)nn1C", "inhibition": "-4.7%"}
{"smiles": "COc1ccc(CNc2nccs2)cc1", "inhibition": "-5.6%"}
{"smiles": "CC(C(=O)O)n1cnc2sc3c(c2c1=O)CCCC3", "note": "(stereo not given)", "inhibition": "12.1%"}
{"smiles": "COc1ccccc1/C=C/CN1CCC(CO)(Cc2ccccc2)CC1", "inhibition": "20.7%"}
{"smiles": "COc1ccc(/C=C/C(=O)NC(=S)NN2CCCCC2c2cccnc2)cc1", "note": "(stereo not given)", "inhibition": "-13%"}
{"smiles": "NS(=O)(=O)c1cc2c(cc1Cl)NC(C(Cl)Cl)NS2(=O)=O", "note": "(stereo not given)", "inhibition": "22%"}
{"smiles": "Cc1ccccc1N1C(=O)C(Oc2ccc(Cl)cc2)C1CNCC1CCCO1", "note": "(stereo not given)", "inhibition": "-17.5%"}
{"smiles": "CCOc1ccccc1Oc1cn[nH]c1-c1ccc(OC)cc1O", "inhibition": "13%"}
{"smiles": "CCOC(=O)CSc1nnc(NC(=O)c2cccc(S(=O)(=O)N3CCCCC3)c2)s1", "inhibition": "5.1%"}
{"smiles": "O=C(COC(=O)c1cccnc1Cl)Nc1ccc(S(=O)(=O)N2CCOCC2)cc1", "inhibition": "5.3%"}
{"smiles": "COc1ccc(-c2cn[nH]c2-c2ccc(OC)cc2)cc1", "inhibition": "88% (active)"}
{"smiles": "O=C(O)Cc1ccc(NCc2ccccc2Cl)cc1", "inhibition": "-14.4%"}
{"smiles": "CCC(C)[C@H]1COCCS(=O)(=O)N1Cc1ccc(C)cc1", "note": "(stereo not given in full)", "inhibition": "-9.6%"}
{"smiles": "Cc1cc(=O)oc2c3c(cc(OCC(=O)NCC(O)c4ccccc4)c12)OC(C)(C)CC3", "note": "(stereo not given)", "inhibition": "-24.9%"}
{"smiles": "COc1cccc(C(=O)Nc2nnc(S(=O)(=O)N3CCOCC3)s2)c1", "inhibition": "-7.5%"}
{"smiles": "Cc1cc(OC(=O)c2ccccc2)c([N+](=O)[O-])c(=O)[nH]1", "inhibition": "4.2%"}
{"smiles": "C=C1C(=O)[C@]23C[C@H]1CCC2[C@@]1(C)C(C[C@@H]3O)[C@](C)(C(=O)O)CC[C@@H]1O", "note": "(stereo not given in full)", "inhibition": "82.6% (active)"}
{"smiles": "O=C(C1CCCO1)N1CCN(C(=S)NC2CC2)CC1", "note": "(stereo not given)", "inhibition": "3.7%"}
{"smiles": "Cc1ccc(C2CCN(C(=S)Nc3cccc(Cl)c3)C2)cc1", "note": "(stereo not given)", "inhibition": "7.5%"}
{"smiles": "CC1(C)O[C@@H]2[C@H](O1)[C@@H](CO)O[C@H]2n1c(N2CCCCC2)nc2c(N)ncnc21", "inhibition": "7.1%"}
{"smiles": "O=C(Nc1ccc(Br)c2cccnc12)c1ccc(Cn2cc([N+](=O)[O-])cn2)o1", "inhibition": "14.3%"}
{"smiles": "O=C(NC1CCN(C(=S)NCc2ccco2)CC1)c1ccc(F)cc1", "inhibition": "-0.1%"}
{"smiles": "Cn1cc(C2OC(=O)c3ccccc32)c2ccccc21", "note": "(stereo not given)", "inhibition": "41.4%"}
{"smiles": "COc1ccc(-c2cc(C(=O)N(C)Cc3ccc(OC)c(OC)c3OC)c3ccccc3n2)cc1OC", "inhibition": "27%"}
{"smiles": "COc1ccccc1N1CCN(C(=O)c2ccc(NC3=NC4CS(=O)(=O)CC4S3)cc2)CC1", "note": "(stereo not given)", "inhibition": "-7.3%"}
{"smiles": "CCNC(=O)C1CCCN(C(=O)c2ccc(OC)cc2OC)CC1", "note": "(stereo not given)", "inhibition": "-9.2%"}
{"smiles": "Cc1ccc(S(=O)(=O)CCC(=O)Nc2nnc(CC(C)C)s2)cc1", "inhibition": "8.1%"}
{"smiles": "COc1ccccc1/C=C/C=N/n1c(-c2ccc(Cl)cc2Cl)n[nH]c1=S", "inhibition": "1.4%"}
{"smiles": "CC(=O)c1cccc(-c2cnc3c(NC=O)cc(-c4ccc(N5CCN(C)CC5)cc4)cn23)c1", "inhibition": "22.9%"}
{"smiles": "Clc1ccc2c(c1)C1=C(C(c3ccncc3)O2)C(c2ccc(Br)cc2)n2ncnc2N1", "note": "(stereo not given)", "inhibition": "52.7% (active)"}
{"smiles": "Cc1ccc(Cc2c(-c3ccco3)nc3ccc(Cl)cn23)cc1", "inhibition": "66.3% (active)"}
{"smiles": "CC1(C)Cc2c(sc3nc(SCC(=O)NCc4ccccc4)n(-c4ccccc4)c(=O)c23)CS1", "inhibition": "4.3%"}
{"smiles": "CSc1ccc(CN2CCC2(C)C(=O)Nc2ccc(C)c(O)c2)cc1", "note": "(stereo not given)", "inhibition": "0%"}
{"smiles": "CCc1ccc(N(CC(=O)NCc2cccnc2)S(=O)(=O)c2ccccc2)cc1", "inhibition": "-37.4%"}
{"smiles": "Cc1ccc(-c2nn(-c3ccccc3)cc2/C=C2\\SC(=S)N(CCCCCC(=O)O)C2=O)o1", "inhibition": "53.8% (active)"}
{"smiles": "Cc1cc(C)c(S(=O)(=O)c2cc(F)ccc2C)c(=O)[nH]1", "inhibition": "-12.1%"}
{"smiles": "CC1CN(c2cc(=O)n(-c3cccc(Br)c3)c(=O)[nH]2)CC(C)O1", "note": "(stereo not given)", "inhibition": "-24.9%"}
{"smiles": "C#Cc1cc(N2CCN(C(=O)c3ccoc3)CC2)n2nc(-c3cccc(Cl)c3)cc2n1", "inhibition": "64.7% (active)"}
{"smiles": "CC1(C(=O)Nc2cccc3c2CCCC3)CCN1C(=O)CCc1ccc(Cl)cc1Cl", "note": "(stereo not given)", "inhibition": "-16%"}
{"smiles": "O=C1Nc2ccccc2/C1=C/c1ccnc2ccccc12", "inhibition": "50.5% (active)"}
{"smiles": "COc1cc(C(=O)NCCOC(=O)c2cccc(N(C)C)c2)cc(OC)c1OC", "inhibition": "3.4%"}
{"smiles": "COc1ccc(C2=NO[C@@H]3C(=O)N(Cc4ccccc4)C(=O)[C@H]23)cc1OC", "inhibition": "11%"}
{"smiles": "O=C(Nn1cc(C(=O)N2CCN(c3ccccc3F)CC2)c2ccccc2c1=O)c1cnccn1", "inhibition": "-8.3%"}
{"smiles": "C1=C(N2CCOCC2)/C(=C/c2nc3ccccc3[nH]2)CC1", "inhibition": "0.9%"}
{"smiles": "Nc1nnc(C2CCCC2)s1", "inhibition": "0%"}
{"smiles": "Cc1cc(-c2n[nH]c(=S)n2/N=C/C(Br)=C/c2ccccc2)n[nH]1", "inhibition": "87.5% (active)"}
{"smiles": "Cc1ccc(NC(=O)Nc2cc(-c3ccccc3)nn2C)cc1Cl", "inhibition": "-3.9%"}
{"smiles": "O=C(CNC(=O)OCc1ccccc1)Oc1cc2oc(=O)cc(-c3ccccc3)c2cc1Cl", "inhibition": "72.8% (active)"}
{"smiles": "COc1ccc(NC(=O)c2cc(-c3cc(OC)c(OC)c(OC)c3)nc3ccccc23)c(OC)c1", "inhibition": "60.9% (active)"}
